Calls of active or inactive are those of the source. Unless noted, how the calls were made is not given here.
What was measured:
[1] = anti-His antibody binders, primary screen, artefact control for SMM control protein annotation, biochemical, small-molecule microarray, 635 nm fluorescence (AID 1128); settings: anti-His Alexa647 antibody binding, higher = more signal;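 further: score merges feature fluorescence with signal-to-noise for each printed compound spot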
[2] = tested on: Human papillomavirus type 1a E7 protein (residues 1-88); test: HPV1a E7 small-molecule binders, primary screen, biochemical, small-molecule microarray, residues 1-88, 635 nm (AID 1129); settings: small-molecule microarray binding, fluorescence 635 nm; higher = more signal
[3] = molecular target: Focal adhesion kinase 1 (Homo sapiens) (UniProt Q05397); test: small-molecule microarray binders of FAK, primary screen, biochemical, 635/667 nm fluorescence, BSA, DTT (AID 1130); settings: PTK2 binding, 635 nm fluorescence, higher = more signal;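 further: composite of spot emission at 667 nm and signal to noise over triplicate slides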
[4] = tested on: Fibrinogen (Alexa647-labelled); test: fibrinogen binders on compound microarrays, profiling panel, artefact control for SMM control-protein annotation, biochemical, small-molecule microarray, 635/667 nm fluorescence (AID 1131); settings: fibrinogen-A647 binding fluorescence, higher = more signal;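 further: z-score merges 667 nm fluorescence with per-spot signal-to-noise over triplicate slides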
[5] = molecular target: Follistatin (Homo sapiens) (UniProt P19883); test: follistatin binders on small-molecule microarrays, primary screen, biochemical, small-molecule microarray, 635/667 nm fluorescence (AID 1132); settings: FST binding, 635 nm fluorescence, higher = more signal
[6] = molecular target: Fibroblast growth factor 2 (Homo sapiens) (UniProt P09038); test: FGF2 binders on small-molecule microarrays, primary screen, biochemical, small-molecule microarray, 635/667 nm fluorescence (AID 1133); settings: small-molecule microarray binding, FGF2, fluorescence 635/667; higher = more signal
[7] = mitochondrial membrane potential change in A549 cells, profiling panel, cell-based, JC-1 fluorescence, basal, 24 h, 100 nL (AID 1138); settings: higher = more signal;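 further: A549 lung adenocarcinoma cells under basal conditions with no added stimulus; test concentration not given here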
Lefty1 = Lefty1 binders on small-molecule microarrays, primary screen, biochemical, small-molecule microarray, 635/667 nm fluorescence (AID 1139); settings: small-molecule microarray binding, fluorescence 635/667; higher = more signal
[8] = tested on: wheat germ agglutinin (Triticum aestivum), Alexa647-labelled; test: wheat germ agglutinin binders on compound microarrays, profiling panel, artefact control for SMM control-protein annotation, biochemical, small-molecule microarray, 635/667 nm fluorescence (AID 1140); settings: WGA-A647 binding, 635 nm fluorescence, higher = more signal;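 further: score merges 667 nm feature emission with signal to noise over triplicate slides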
[9] = molecular target: Luciferin 4-monooxygenase (Photinus pyralis) (UniProt P08659); test: firefly luciferase enzyme inhibitors, primary screen, biochemical, luminescence, purified enzyme, 2006 set (AID 1141); settings: SteadyGlo luminescence, 30 min, higher = more signal, called active from +8 up or from −8 down;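 further: cell-free assay with purified firefly luciferase at 100 ng per well in PBS; test concentration not given here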
[10] = tested on: Wnt5a (protein binding on small-molecule microarray); test: Wnt5a binders on small-molecule microarray, primary screen, biophysical, 635/667 nm fluorescence (AID 1142); settings: 635 nm fluorescence, higher = more signal;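 further: fluorescence read at 667 nm with signal to noise per printed feature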
[11] = cell viability in Huh7 cells, primary screen, cytotoxicity control for HCV replication inhibitor project, CellTiter-Glo luminescence, basal, 48 h (AID 1143); settings: Huh7 HCV replicon, higher = more signal, called active from +8 up or from −8 down;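 further: Huh7 hepatoma cells carrying a hepatitis C replication reporter with no stimulus; test concentration not given here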
[12] = P. aeruginosa biofilm formation inhibitors, primary screen, PAO1 strain, BacTiter-Glo luminescence, LB-PBS (AID 1144); settings: 12 h, higher = more signal
[13] = CREB reporter modulators without forskolin, primary screen, cell-based, PC12, CRE-LacZ reporter, unstimulated (AID 1145); settings: no forskolin, luminescence, 4.5 h, higher = more signal, called active from +8 up or from −8 down
[14] = CREB reporter modulators under forskolin, primary screen, cell-based, PC12, CRE-LacZ reporter, forskolin-stimulated (AID 1146); settings: luminescence, 4.5 h, higher = more signal, called active from +8 up or from −8 down;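 further: PC12 cells with 6xCRE LacZ reporter stimulated by forskolin 10 µM; beta-galactosidase reporter signal reflecting CREB driven transcription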
[15] = molecular target: Streptavidin (Streptomyces avidinii) (UniProt P22629); test: streptavidin binders on small-molecule microarray, primary screen, artefact control for SMM compound annotation, biophysical, 635/667 nm fluorescence (AID 1147); settings: streptavidin binding, higher = more signal;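 further: signal reflects streptavidin binding to arrayed compounds as a control protein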
[16] = small-molecule binders of probe aInhba, primary screen, biochemical, small-molecule microarray, 635/667 nm fluorescence (AID 1148); settings: higher = more signal;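 further: score merges 667nm spot fluorescence with signal-to-noise for antibody binding to printed compounds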
Torsin-1A (Homo sapiens) [17] = molecular target: Torsin-1A (Homo sapiens) (UniProt O14656); test: torsin A binders from cell lysate, primary screen, small-molecule microarray, wild-type, 635/667 nm (AID 1149); settings: COS7 hTOR1A-WT lysate, 635 nm fluorescence, higher = more signal
Torsin-1A (Homo sapiens) [18] = molecular target: Torsin-1A (Homo sapiens) (UniProt O14656); test: small-molecule binders of mutant TOR1A in lysate, primary screen, cell lysate, small-molecule microarray, COS7 lysate, 635/667 nm fluorescence (AID 1150); settings: COS7 hTOR1A mutant lysate, 635 nm fluorescence, higher = more signal;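 further: score pools 667 nm emission and signal to noise measuring lysate protein binding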
[19] = tested on: Sonic hedgehog protein (Shh); test: small-molecule binders of Shh protein, primary screen, biochemical, small-molecule microarray, 635/667 nm fluorescence (AID 1151); settings: small-molecule microarray binding, 635 nm fluorescence; higher = more signal;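 further: Shh protein binding to compounds spotted on small-molecule microarray slides; score combines spot fluorescence intensity with signal-to-noise across triplicate slides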

Sequence of Follistatin (Homo sapiens) (P19883 whole entry, looked up): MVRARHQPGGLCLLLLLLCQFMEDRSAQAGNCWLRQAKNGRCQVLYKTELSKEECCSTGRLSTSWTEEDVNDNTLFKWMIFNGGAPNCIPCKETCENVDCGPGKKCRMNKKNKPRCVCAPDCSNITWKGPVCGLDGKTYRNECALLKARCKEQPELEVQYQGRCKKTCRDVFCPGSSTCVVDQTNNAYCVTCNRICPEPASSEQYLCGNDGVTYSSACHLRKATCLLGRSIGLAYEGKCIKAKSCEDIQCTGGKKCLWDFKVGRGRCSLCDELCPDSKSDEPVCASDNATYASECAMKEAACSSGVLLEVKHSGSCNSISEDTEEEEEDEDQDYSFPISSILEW
Sequence of Luciferin 4-monooxygenase (Photinus pyralis) (P08659 whole entry, looked up): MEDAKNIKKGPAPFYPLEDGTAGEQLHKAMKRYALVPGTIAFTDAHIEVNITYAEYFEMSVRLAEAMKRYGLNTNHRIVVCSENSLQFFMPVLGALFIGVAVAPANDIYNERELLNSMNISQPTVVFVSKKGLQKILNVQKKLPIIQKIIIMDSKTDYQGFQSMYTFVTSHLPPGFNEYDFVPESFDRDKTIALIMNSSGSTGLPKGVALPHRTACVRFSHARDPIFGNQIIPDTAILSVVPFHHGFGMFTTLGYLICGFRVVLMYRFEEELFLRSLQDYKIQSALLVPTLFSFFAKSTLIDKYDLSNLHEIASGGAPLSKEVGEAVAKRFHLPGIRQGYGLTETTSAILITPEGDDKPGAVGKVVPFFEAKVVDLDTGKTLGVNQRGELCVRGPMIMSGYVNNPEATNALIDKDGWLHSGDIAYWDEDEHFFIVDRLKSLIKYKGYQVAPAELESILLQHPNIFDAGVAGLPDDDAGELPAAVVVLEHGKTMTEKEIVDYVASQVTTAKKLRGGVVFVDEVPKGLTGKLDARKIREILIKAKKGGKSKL
Sequence of Torsin-1A (Homo sapiens) (O14656 whole entry, looked up): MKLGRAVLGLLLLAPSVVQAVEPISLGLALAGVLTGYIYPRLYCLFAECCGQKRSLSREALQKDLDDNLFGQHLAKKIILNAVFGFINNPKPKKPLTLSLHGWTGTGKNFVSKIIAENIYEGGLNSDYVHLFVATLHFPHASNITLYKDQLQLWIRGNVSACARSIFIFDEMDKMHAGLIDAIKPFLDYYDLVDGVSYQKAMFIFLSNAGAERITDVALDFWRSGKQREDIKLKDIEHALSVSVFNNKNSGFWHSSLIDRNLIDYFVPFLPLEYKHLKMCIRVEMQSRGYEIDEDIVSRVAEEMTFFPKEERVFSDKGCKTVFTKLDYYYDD
Sequence of Streptavidin (Streptomyces avidinii) (P22629 whole entry, looked up): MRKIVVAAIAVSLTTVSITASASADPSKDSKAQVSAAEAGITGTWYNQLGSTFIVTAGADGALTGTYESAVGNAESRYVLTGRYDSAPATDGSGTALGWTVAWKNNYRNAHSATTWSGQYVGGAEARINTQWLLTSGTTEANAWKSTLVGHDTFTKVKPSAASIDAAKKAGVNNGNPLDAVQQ
Sequence of Focal adhesion kinase 1 (Homo sapiens) (Q05397 whole entry, looked up): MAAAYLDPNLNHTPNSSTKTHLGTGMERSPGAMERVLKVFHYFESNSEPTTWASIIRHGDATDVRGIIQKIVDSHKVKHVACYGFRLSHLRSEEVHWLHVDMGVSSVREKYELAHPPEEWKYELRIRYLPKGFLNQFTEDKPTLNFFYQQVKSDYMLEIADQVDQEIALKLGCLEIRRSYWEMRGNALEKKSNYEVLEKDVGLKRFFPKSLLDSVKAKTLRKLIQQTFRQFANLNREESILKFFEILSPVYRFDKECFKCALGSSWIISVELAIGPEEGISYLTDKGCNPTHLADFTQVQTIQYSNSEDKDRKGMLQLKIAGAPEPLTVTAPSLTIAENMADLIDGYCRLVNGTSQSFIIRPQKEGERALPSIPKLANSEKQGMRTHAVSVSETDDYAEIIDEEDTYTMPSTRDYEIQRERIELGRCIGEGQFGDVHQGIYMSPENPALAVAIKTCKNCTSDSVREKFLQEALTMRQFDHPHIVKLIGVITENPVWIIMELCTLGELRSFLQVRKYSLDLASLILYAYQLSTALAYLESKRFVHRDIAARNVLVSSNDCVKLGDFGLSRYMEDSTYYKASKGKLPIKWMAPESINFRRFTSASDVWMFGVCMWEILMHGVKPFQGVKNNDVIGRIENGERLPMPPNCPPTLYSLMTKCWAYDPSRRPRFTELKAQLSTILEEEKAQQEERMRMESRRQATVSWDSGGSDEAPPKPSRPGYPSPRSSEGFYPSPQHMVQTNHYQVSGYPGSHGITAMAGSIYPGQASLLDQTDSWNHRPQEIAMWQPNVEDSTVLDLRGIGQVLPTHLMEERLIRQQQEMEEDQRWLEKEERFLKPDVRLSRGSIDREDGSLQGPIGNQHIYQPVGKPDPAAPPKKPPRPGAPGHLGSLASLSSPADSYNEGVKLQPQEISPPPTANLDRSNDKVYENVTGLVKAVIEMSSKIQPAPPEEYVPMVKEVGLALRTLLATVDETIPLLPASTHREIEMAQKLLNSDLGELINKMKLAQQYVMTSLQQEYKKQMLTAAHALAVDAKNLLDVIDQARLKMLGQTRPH
Sequence of Fibroblast growth factor 2 (Homo sapiens) (P09038 whole entry, looked up): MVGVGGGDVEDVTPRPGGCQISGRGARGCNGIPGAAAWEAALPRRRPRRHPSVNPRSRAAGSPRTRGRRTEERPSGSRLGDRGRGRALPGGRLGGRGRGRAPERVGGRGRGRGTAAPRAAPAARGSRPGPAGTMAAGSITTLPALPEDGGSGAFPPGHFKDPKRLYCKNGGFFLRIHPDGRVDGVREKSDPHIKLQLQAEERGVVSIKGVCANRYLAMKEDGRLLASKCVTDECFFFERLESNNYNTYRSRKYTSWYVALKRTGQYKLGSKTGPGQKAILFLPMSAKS

Structure (SMILES): CN(C)C(=O)C1N=C(c2ccc(OCCCO)cc2)N(c2ccccc2)O1 (stereo not given)
- composite z-score [1]: 1.33
- composite z-score [2]: 1.13
- composite z-score [3]: 0.268
- composite z-score [4]: 0.598
- composite z-score [5]: 1.35
- composite z-score [6]: 1.8
- z-score [7]: 0.936
- composite z-score (Lefty1): 1.29
- composite z-score [8]: 0.586
- z-score [9]: -14.9 (active)
- composite z-score [10]: 1.15
- z-score [11]: -1.17 (inactive)
- z-score [12]: 0.265 (inactive)
- z-score [13]: 0.0451 (inactive)
- z-score [14]: -0.102 (inactive)
- composite z-score [15]: -0.151
- composite z-score [16]: 0.0658
- composite z-score (Torsin-1A (Homo sapiens) [17]): 1.19
- composite z-score (Torsin-1A (Homo sapiens) [18]): 1.56
- composite z-score [19]: 2.03

Structure (SMILES): C=C(C)[C@@H]1CC=C(C(O)C2C=CC3C(=O)N(c4ccccc4)C(=O)C3N2Nc2ccccc2F)CC1 (stereo not given in full)
- composite z-score [1]: 0.282
- composite z-score [2]: 1.27
- composite z-score [3]: 1.12
- composite z-score [4]: 0.987
- composite z-score [5]: 1.11
- composite z-score [6]: 0.0538
- z-score [7]: -0.568
- composite z-score (Lefty1): 0.531
- composite z-score [8]: 1.27
- z-score [9]: -0.809 (inactive)
- composite z-score [10]: 0.29
- z-score [11]: 0.581 (inactive)
- z-score [12]: -0.887 (inactive)
- z-score [13]: 0.24 (inactive)
- z-score [14]: 0.493 (inactive)
- composite z-score [15]: 1.31
- composite z-score [16]: 0.153
- composite z-score (Torsin-1A (Homo sapiens) [17]): 0.0552
- composite z-score (Torsin-1A (Homo sapiens) [18]): 0.77
- composite z-score [19]: 0.27

Structure (SMILES): CCOC(=O)C1CCCCN1 (stereo not given)
- composite z-score [1]: 0.313
- composite z-score [2]: 0.859
- composite z-score [3]: -0.0288
- composite z-score [4]: 0.367
- composite z-score [5]: 0.599
- composite z-score [6]: 0.522
- z-score [7]: -0.0223
- composite z-score (Lefty1): 0.589
- composite z-score [8]: 0.109
- z-score [9]: 0.48 (inactive)
- composite z-score [10]: 0.781
- z-score [11]: 0.319 (inactive)
- z-score [12]: 0.566 (inactive)
- z-score [13]: -0.788 (inactive)
- z-score [14]: -0.398 (inactive)
- composite z-score [15]: 0.412
- composite z-score [16]: 0.705
- composite z-score (Torsin-1A (Homo sapiens) [17]): 0.544
- composite z-score (Torsin-1A (Homo sapiens) [18]): 0.388
- composite z-score [19]: 0.506

Structure (SMILES): CC(C)(C)N1CC=CC23O[C@@H]4C=CCOC(=O)[C@@H]4[C@H]2C(=O)N(CCCCCCO)[C@@H]3C1=O (stereo not given in full)
- composite z-score [1]: 0.184
- composite z-score [2]: -0.184
- composite z-score [3]: 0.527
- composite z-score [4]: -1.52
- composite z-score [5]: -1.42
- composite z-score [6]: -0.877
- z-score [7]: -0.12
- composite z-score (Lefty1): -0.447
- composite z-score [8]: 0.132
- z-score [9]: -0.234 (inactive)
- composite z-score [10]: -0.373
- z-score [11]: 0.0926 (inactive)
- z-score [12]: 2.06 (inactive)
- z-score [13]: 0.475 (inactive)
- z-score [14]: 0.437 (inactive)
- composite z-score [15]: -0.772
- composite z-score [16]: -0.209
- composite z-score (Torsin-1A (Homo sapiens) [17]): -0.191
- composite z-score (Torsin-1A (Homo sapiens) [18]): 0.769
- composite z-score [19]: -1.13

Structure (SMILES): COCCOC(=O)N1C(=O)[C@@]2(c3cc(C#Cc4ccc(OC)cc4)ccc31)[C@H](C(=O)Nc1nc3ccccc3s1)[C@H]1C(=O)O[C@H](c3ccccc3)[C@H](c3ccccc3)N1[C@@H]2c1ccc(O)cc1
- composite z-score [1]: -0.0507
- composite z-score [2]: 1.13
- composite z-score [3]: 0.0931
- composite z-score [4]: 0.965
- composite z-score [5]: 1.29
- composite z-score [6]: 1.09
- z-score [7]: -2.26
- composite z-score (Lefty1): 1.18
- composite z-score [8]: 0.927
- z-score [9]: -0.0504 (inactive)
- composite z-score [10]: 0.472
- z-score [11]: -3.43 (inactive)
- z-score [12]: -1.8 (inactive)
- z-score [13]: -1.83 (inactive)
- z-score [14]: 0.673 (inactive)
- composite z-score [15]: 0.768
- composite z-score [16]: 0.266
- composite z-score (Torsin-1A (Homo sapiens) [17]): 0.198
- composite z-score (Torsin-1A (Homo sapiens) [18]): 0.811
- composite z-score [19]: 1.91
